D2 ag-1: Beta-Arrestin HTS for Positive Allosteric Modulators of the Human D2 Dopamine Receptor: Agonists | AID 624465, 2012 | DiscoveRx PathHunter D2 beta-arrestin, luminescence, 90 min; 100% = 57 uM dopamine signal | D(2) dopamine receptor (Homo sapiens), P14416 | 360,000 tested, 0.084% active | activation, % (no concentration beside the values); in the data active means activation above about 40%; inconclusive means between about 15% and that limit
Target sequence (P14416 whole entry, looked up): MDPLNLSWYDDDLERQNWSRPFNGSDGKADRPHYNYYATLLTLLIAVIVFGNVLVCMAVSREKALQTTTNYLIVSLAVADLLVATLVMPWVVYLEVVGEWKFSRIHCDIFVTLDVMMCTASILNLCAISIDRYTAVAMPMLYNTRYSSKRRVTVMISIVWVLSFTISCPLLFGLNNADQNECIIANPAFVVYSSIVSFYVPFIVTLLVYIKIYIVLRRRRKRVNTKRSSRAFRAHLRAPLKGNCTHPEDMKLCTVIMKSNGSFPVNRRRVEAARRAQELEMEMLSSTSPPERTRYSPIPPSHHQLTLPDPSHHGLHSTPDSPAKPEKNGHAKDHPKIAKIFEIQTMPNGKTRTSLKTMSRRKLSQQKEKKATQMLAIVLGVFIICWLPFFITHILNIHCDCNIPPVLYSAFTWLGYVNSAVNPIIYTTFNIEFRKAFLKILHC
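Agonist mode: compounds alone added to overnight-plated D2 PathHunter cells for 90 min at 37 C, with 57 uM final dopamine (EC100) defining full response. Beta-arrestin recruitment detected by chemiluminescent reagent, read after 1 h at ambient temperature.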
D2 PAM-1: HTS Assay for Positive Allosteric Modulators of the Human D2 Dopamine Receptor: Primary Screen for Potentiators | potentiation, % at 10 µM | 340,000 tested, 0.34% active | D(2) dopamine receptor (Homo sapiens), P14416 | HEK293 T-REx D2, calcium flux, EC20 dopamine potentiation;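 active means potentiation over 3 SD above the plate norm, cut at about 30% in these data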
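Calcium flux readout, no-wash dye, 1 read/s. Inducible HEK293 Trex D2 line, overnight 30 C. Compound alone 180 s (agonist flags), then EC20 dopamine, another 180 s to score potentiation.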
D2 ag-2: HTS Assay for Allosteric Agonists of the Human D2 Dopamine Receptor: Primary Screen for Agonists. D(2) dopamine receptor (Homo sapiens), P14416. HEK293 T-REx D2 cells, calcium flux agonist mode. activation, % at 2 µM. 340,000 tested, 0.53% active. AID 485358, 2010;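 active means activation over 3 SD above normal in the single-dose calcium agonist read, cut at about 30% in these data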
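Tetracycline-induced HEK293 T-REx cells with force-coupled D2 receptor, plated overnight at 30 C, loaded with no-wash calcium dye. After a 10 s baseline, compound was pin-added and calcium flux read kinetically for 180 s; calcium rises flagged agonists.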
D2 PAM-2: Beta-Arrestin HTS for Positive Allosteric Modulators of the Human D2 Dopamine Receptor: Potentiators; D(2) dopamine receptor (Homo sapiens), P14416; DiscoveRx D2 beta-arrestin cells, luminescence, 90 min; 100% = 57 uM dopamine signal; potentiation, % (test concentration not listed); 360,000 tested, 0.23% active; AID 624464, 2012; in the data active means potentiation above about 50%; inconclusive means mostly about 30% to 49%
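PathHunter D2 cells, attached overnight at 37 deg C, received compound in DMSO plus dopamine at EC20 (50 nM final) for 90 min at 37 deg C. Beta-arrestin recruitment was read as luminescence after 1 h with detection reagent at ambient temperature.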
D2 antagonist: HTS Assay for Allosteric Antagonists of the Human D2 Dopamine Receptor: Primary Screen for Antagonists. D(2) dopamine receptor (Homo sapiens), P14416. HEK293 TREx D2 cells, calcium flux, dopamine EC80. inhibition, % at 10 µM. 340,000 tested, 2% active; in the data active means inhibition above about 30%; inactive means below that, where a call was filed
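Read-out: kinetic calcium fluorescence (1 cycle/s) in inducible HEK293 T-REx D2 cells after an EC80 dopamine addition that followed 180 s compound preincubation. Loss of the dopamine response indicates antagonism.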
Each line names hits and unclear results; the compound was inactive in the other large screens. An excerpt weighted towards active compounds, which were near 2.4% of everything screened.

O=C(CS(=O)(=O)c1ccc(F)cc1)NCc1ccccc1	D2 antagonist 34
CCC(C(=O)Nc1ccc2c(c1)OCCO2)n1nnc2ccccc2c1=O (stereo not given)	none
COc1ccc(CCNCC(=O)Nc2ccc(C)c(S(=O)(=O)N(C)C)c2)cc1	D2 antagonist 33
Cc1ccccc1OCc1nc(-c2ccc(NC(=O)c3ccco3)cc2)no1	D2 PAM-1 43
O=C(NC1CC2CCCC(C1)N2Cc1ccccc1)c1cccc(Cl)c1 (stereo not given)	D2 antagonist 90
Cc1ccc(-c2c(C(=O)N/N=C/c3ccsc3)nnn2-c2nonc2N)cc1	D2 antagonist 34.5
COc1ccc(CCNC(=S)NC2CCN(Cc3ccccc3)CC2)cc1	D2 antagonist 71.2
O=C(NCc1ccco1)c1ccc(Cl)c(S(=O)(=O)N2CCCC2)c1	none
Cc1nnc(C)n1/N=C/c1ccc(O)cc1	none
CCOc1ccc(-c2c(C(=O)N/N=C/C3CC=CCC3)nnn2-c2nonc2N)cc1 (stereo not given)	none
CC(=O)c1ccccc1OC(=O)COc1ccc([N+](=O)[O-])cc1	none
Oc1ccccc1CN1CCCC(N2CCN(c3cccc(C(F)(F)F)c3)CC2)C1 (stereo not given)	none
CCOC(=O)C1CCN(C(=O)Cn2c(=O)c3cccn3c3cccnc32)CC1	none
NS(=O)(=O)c1ccc(N2CCN(C(=O)C3COc4ccccc4O3)CC2)nc1 (stereo not given)	D2 antagonist 35
CCOc1ccc(CN(C)c2nc(-c3cccnc3)nc3ccccc23)cc1OC	D2 antagonist 36
Cc1c(C(=O)N2CCCC(C)(C(=O)NS(=O)(=O)C3CC3)C2)oc2ccccc12 (stereo not given)	none (no result: D2 PAM-1, D2 ag-2, D2 antagonist)
COc1ccc(OC)c(CCNC(=O)c2nc(-c3ccc(Cl)cc3)n3c2CCCCC3)c1	none (no result: D2 ag-1, D2 PAM-2, D2 antagonist)
Cc1ccc(C(=O)Nc2ccc3c(c2)OCO3)cc1NC(=O)c1ccco1	D2 antagonist 48
Cc1ccc(C2C(C#N)=C(N)Oc3cc(N)ccc32)cc1 (stereo not given)	none
CCOCCCN1C(=O)CN(C2CCCCCC2)C(=O)C1c1ccc(OCC)c(OC)c1 (stereo not given)	none (no result: D2 ag-1, D2 PAM-2, D2 antagonist)
O=C(Cn1c(-c2cccs2)cc2cc(F)ccc21)NCCc1ccc(Cl)cc1	none (no result: D2 ag-1, D2 PAM-2, D2 antagonist)
CCn1nc(C)c(CCN(C)C(=O)Nc2cc(OC)c(OC)c(OC)c2)c1C	none (no result: D2 ag-1, D2 ag-2, D2 PAM-2, D2 antagonist)
CCCOc1ccc(NC(=O)CC2C(=O)N(CC)C(=S)N2CCCN2CCN(Cc3ccccc3)CC2)cc1 (stereo not given)	D2 ag-1 inconclusive, D2 antagonist 33 (no result: D2 PAM-1)
CCN(CC)c1ccc(/C=C2\C(=O)c3ccc(C(=O)O)cc3C2=O)cc1	D2 ag-2 110, D2 antagonist 54
CC(C)CN=C(NS(=O)(=O)c1ccccc1)C(Cl)(Cl)Cl	D2 PAM-2 77.3
C[C@H](CO)N1C[C@H](C)[C@@H](CN(C)Cc2ccc3c(c2)OCO3)Oc2c(NS(=O)(=O)c3cn(C)cn3)cccc2C1=O	none (no result: D2 PAM-1, D2 ag-2, D2 antagonist)
COc1ccccc1CNS(=O)(=O)c1c(C(=O)N2CCCCC2)c(C)n(C)c1C	D2 antagonist 30
COc1ccc(NC(=O)NCCN2CCN(c3cc(OC)ccc3OC)CC2)cc1	none
O=C(Nc1c(-c2ccccc2)nc2ccccn12)c1ccc(Br)cc1	none (no result: D2 ag-1, D2 PAM-2, D2 antagonist)
N/C(=N\OC(=O)c1cccs1)c1cccc([N+](=O)[O-])c1	D2 ag-1 42, D2 PAM-2 69
Cc1nnsc1C(=O)N1CCCC(N2CCN(c3ccc(F)cc3)CC2)C1 (stereo not given)	none
COc1cc(/C=N/NC(=O)c2cccc3ccccc23)cc(OC)c1O	none
COCCNC(=O)CN(C(=O)c1ccc(N2CCCC2)nc1)c1ccc(Cl)cc1	D2 PAM-1 34
COc1ccc(CN(C)CC(O)COC(c2ccc(OC)cc2)c2ccc(OC)cc2)cc1 (stereo not given)	D2 antagonist 39
CN(C)c1ccc(/C=C(\C#N)C(=O)c2ccccc2)cc1	D2 ag-2 163
COc1cc(OC)c2c(-c3ccccc3)cc(=O)oc2c1C(CC(=O)N1CCN(c2ccccc2)CC1)c1ccc(N(C)C)cc1 (stereo not given)	D2 antagonist 48
CS(=O)(=O)N(CC(=O)Nc1cccc([N+](=O)[O-])c1)c1ccccc1F	D2 antagonist 44
c1ccc(Cn2nnnc2C(c2cccs2)N2CCSCC2)cc1 (stereo not given)	D2 antagonist 33
COc1ccccc1CO/N=C/NC(=O)c1c(OC)ccnc1Oc1ccc(F)cc1	D2 antagonist 37
S=C(Nc1ccc(Cl)c(Cl)c1)NC1CCN(Cc2ccccc2)CC1	D2 antagonist 45.2
Cc1ccc(C)c(CN2CCC(CNC(=O)Nc3ccc(F)c(Cl)c3)CC2)c1	none
CCOc1ccc2c(c1)c(=O)c(C(=O)c1ccc(CC)cc1)cn2CC(=O)Nc1ccccc1OC	none (no result: D2 ag-1, D2 ag-2, D2 PAM-2, D2 antagonist)
O=C(CN1CCCC(O)C1)N1c2ccccc2Sc2ccc(C(F)(F)F)cc21 (stereo not given)	none
c1ccc(-c2csc3nnc(SCc4ccc5c(c4)OCCO5)n23)cc1	D2 PAM-1 43
CCOC(=O)C1(CC2CCCCO2)CCN(Cc2ccc(OC)cc2F)CC1 (stereo not given)	D2 antagonist 61
COc1ccc(N2CCN(S(=O)(=O)CCNC(=O)c3ccc(OC(C)C)cc3)CC2)cc1	none (no result: D2 ag-1, D2 PAM-2, D2 antagonist)
CCC(C)NS(=O)(=O)c1ccc(OCC(=O)NCC2CCCO2)cc1 (stereo not given)	D2 PAM-1 34
CC(C)c1nc(C#N)c(NCCCn2ccnc2)o1	D2 antagonist 43
O=C(NCC1CCOCC1)c1ccc2nc(Cc3cccc(Cl)c3)oc2c1	D2 antagonist 61.1
COc1cc(C(=O)NCC(c2ccc(N(C)C)cc2)N2CCc3ccccc32)cc(OC)c1OC (stereo not given)	none (no result: D2 ag-1, D2 PAM-2, D2 antagonist)
COc1ccc(OC)c(N(C(=O)c2ccco2)C(C(=O)NC2CCCC2)c2cc(OC)c(OC)c(OC)c2)c1 (stereo not given)	D2 antagonist 36
CCCCNC(=O)C(NC(=O)c1cccc(C(F)(F)F)c1)C(=O)c1ccccc1 (stereo not given)	none (no result: D2 PAM-1, D2 ag-2, D2 antagonist)
Cc1ccc(Cl)cc1NC(=S)N(CCCN1CCN(C)CC1)Cc1cccs1	D2 antagonist 45
CCc1ccc(C2CC(=O)c3c([nH]c(C(=O)OC4CCCC4)c3C)C2)cc1 (stereo not given)	none (no result: D2 ag-1, D2 PAM-2, D2 antagonist)
CCOc1ccccc1C(=O)Nc1cc(-c2ccc(C)cc2)no1	none (no result: D2 ag-1, D2 PAM-2, D2 antagonist)
CCOc1ccc(NC(=S)NCc2ccc3[nH]c(C)cc3c2)cc1	none
Cc1cc(CN2CCN(c3cccc(C)c3C)CC2)cs1	none (no result: D2 ag-1, D2 PAM-2, D2 antagonist)
CC(C)=C(NC(=O)c1ccccc1)C(=O)NC(Cc1ccccc1)C(=O)O (stereo not given)	D2 antagonist 39

Screening data (PubChem)
